Experiment [1] concerns Jurkat. Nature of the experiment: mean cell size (FSC-A) relative to DMSO control (fraction of control); higher = larger cells. The conditions noted are these: 48 h. The gist of the method:
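Jurkat cells seeded at 600 cells/µl were incubated 1 h, then exposed for 48h to the Enzo Screen-Well FDA Approved Drug Library v2.0 at 25µM in 0.9% (v/v) final DMSO. Drugs that cut counts below 20% of controls were diluted 10-fold and retested, down to 25nM. Cell count and mean cell size (forward scatter area) were read on an Accuri C6 flow cytometer, relative to solvent-only controls. Plates held 6-12 controls; values are means of 3 biological replicates.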

Experiment [2] relates to Jurkat. Nature of the experiment: cell count relative to DMSO control (fraction of control); higher = more cells (less growth inhibition). Particulars: 48 h.

Structures can show the parent of a compound that is named as a salt. ± gives the standard deviation.

The molecule `CC(C)/N=c1\cc2n(-c3ccc(Cl)cc3)c3ccccc3nc-2cc1Nc1ccc(Cl)cc1` [Clofazimine] (concentration: 2.5 µM) displayed a mean cell size in the experiment with Jurkat [1] of 0.952 ± 0.03. For the same molecule, in the experiment with Jurkat [2], the cell count stood at 0.695 ± 0.066.

On to `CC(C)[C@H]1CC[C@H](C(=O)N[C@H](Cc2ccccc2)C(=O)O)CC1` [Nateglinide] (concentration: 25 µM), for which the mean cell size with Jurkat [1] is 0.966 ± 0.063. The cell count in the experiment with Jurkat [2] came to 0.883 ± 0.14.

On to `Brc1c(NC2=NCCN2)ccc2nccnc12` [Brimonidine] (concentration: 25 µM), for which the mean cell size in the experiment on Jurkat [1] is 0.954 ± 0.027. In the experiment on Jurkat [2], this molecule showed a cell count of 0.9 ± 0.091.

In the experiment with Jurkat [1], `CC(=O)Oc1ccccc1C(=O)Nc1ncc([N+](=O)[O-])s1` [Nitazoxanide] (concentration: 2.5 µM) registered a mean cell size of 0.9325 ± 0.0054. The molecule also returned a cell count in the experiment with Jurkat [2] of 0.862 ± 0.091.

The molecule `C[n+]1ccccc1/C=N/O` [Pralidoxime Chloride] (concentration: 25 µM) showed a mean cell size in the experiment with Jurkat [1] of 1.08 ± 0.037. For the same molecule, the cell count in the experiment with Jurkat [2] came out at 0.959 ± 0.1.

In turn, `CCCN(CCC)CCc1cccc2c1CC(=O)N2` [Ropinirole·HCl] (concentration: 25 µM) came in with a mean cell size in the experiment on Jurkat [1] of 0.974 ± 0.012. The molecule also yielded a cell count in the experiment with Jurkat [2] of 0.958 ± 0.1.

The molecule `NC(=O)N1c2ccccc2CC(=O)c2ccccc21` [Oxcarbazepine] (concentration: 25 µM) showed a mean cell size in the experiment on Jurkat [1] of 0.952 ± 0.015. This molecule also gave a cell count in the experiment on Jurkat [2] of 0.772 ± 0.15.

Regarding `O=C(O[C@@H]1C[C@@H]2C[C@H]3C[C@H](C1)N2CC3=O)c1c[nH]c2ccccc12` [Dolasetron] (concentration: 25 µM), the mean cell size with Jurkat [1] stood at 0.921 ± 0.029. The molecule further returned a cell count with Jurkat [2] of 0.29 ± 0.053.

The molecule `COC(=O)CCC(=O)CN` [Methyl Aminolevulinate·HCl] (concentration: 25 µM) yielded a mean cell size with Jurkat [1] of 0.99 ± 0.033. The same molecule came in with a cell count with Jurkat [2] of 0.739 ± 0.074.

Regarding `CC(CN1c2ccccc2Sc2ccccc21)N(C)C` (stereo not given) [Promethazine·HCl] (concentration: 25 µM), the mean cell size with Jurkat [1] came to 0.994 ± 0.023. In the experiment on Jurkat [2], this molecule returned a cell count of 0.717 ± 0.16.

Values taken from the supplement of paper PMC4709259.
